PubChem BioAssay
Activity calls are given as the source filed them. Unless noted, the rule behind the calls is not given here.

Molecular target: Homeobox protein Hox-A13 (Mus musculus) (UniProt Q62424)
Assay: disruptors of Hoxa13 oligonucleotide interaction – biochemical, fluorescence polarization, labeled oligonucleotide, primary screen (AID 1185)
Conditions: Hoxa13:DNA binding, 15 min, higher = more signal, called active from +8 up or from −8 down

Homeobox protein Hox-A13 (Mus musculus), sequence (Q62424 whole entry, looked up): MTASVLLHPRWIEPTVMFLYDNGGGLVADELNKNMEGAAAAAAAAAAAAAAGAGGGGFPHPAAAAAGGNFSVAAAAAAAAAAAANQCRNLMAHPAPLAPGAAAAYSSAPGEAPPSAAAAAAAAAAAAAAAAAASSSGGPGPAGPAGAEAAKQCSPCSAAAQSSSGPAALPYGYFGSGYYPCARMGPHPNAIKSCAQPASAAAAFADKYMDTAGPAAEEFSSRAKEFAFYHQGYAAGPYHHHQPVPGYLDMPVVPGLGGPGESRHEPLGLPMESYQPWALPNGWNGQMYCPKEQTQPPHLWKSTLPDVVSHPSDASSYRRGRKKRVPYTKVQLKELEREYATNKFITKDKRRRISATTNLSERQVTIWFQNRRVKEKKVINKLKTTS

Compound | z-score
CC(C)C[C@@H]1NC(=O)[C@@H]2C[C@H](C(=O)NCCCCCCNC(=O)CS)[C@H](c3cccc(OCCO)c3)N2C1=O | -3.13 (inactive)
O=C1N(Cc2ccccc2)c2ccccc2C[C@@]12COC(c1ccc(OCCCO)cc1)=N2 | -5.21 (inactive)
CC(C)C(=C=CC[C@H](O)c1ccccc1OCCO)C[C@H](O)c1cc(Cl)cc(Cl)c1O | -4.67 (inactive)
CCCC#C[Si](O[C@H](CC)c1cn(Cc2ccccc2)nn1)(C(C)C)C(C)C | -0.88 (inactive)
OCCCC1=CC(c2ccc(CN3CCCC3)cc2)N(Cc2cccc(OC(F)(F)F)c2)CC1 (stereo not given) | -3.15 (inactive)

Tested on: not listed separately
Assay: blockers of DNA damage checkpoint Chk1 activation – imaging, HeLa, hydroxyurea, phospho-Chk1 antibody, percent positive cells, primary screen (AID 1186)
Conditions: hydroxyurea-induced phospho-Chk1 immunofluorescence imaging, higher = more signal

Compound | z-score
CC(=O)OCC1C2CC[C@H]3C(OCc4ccc(F)cc4C(F)(F)F)OC[C@]4(C)[C@H]3C2=C(CN4C(=O)OC(C)(C)C)[C@H](C)C1COC(C)=O (stereo not given in full) | 0.657 (inactive)
O=C1[C@H]2C=C(I)[C@H](C[C@@H]2c2ccccc2)[C@@]12CO2 | -0.428 (inactive)
NC(=O)N1C(=O)C2C(C1=O)C1C=C(CCCO)C2C(c2ccc(CN3CCCC3)cc2)N1Cc1sc2ccccc2c1Cl (stereo not given) | 0.252 (inactive)
CCCCC(=C=CC[C@H](O)c1ccc(CO)o1)CCO | 0.818 (inactive)
O=C(NCC(O)CO)C1N=C(c2ccc(OCCCO)cc2)N(c2ccccc2)O1 (stereo not given) | -0.195 (inactive)
CCCCCC1=C2CNC(CC(C)C)(C(=O)OC)C=C2C(C)C1=O (stereo not given) | 1.32 (inactive)
COc1ccc([Si](C)(C)[C@H]2[C@H](CC(=O)N3CCC[C@H]3CO)O[C@@]3(C(=O)N(Cc4ccc(N5CCCCC5=O)cc4)c4ccccc43)[C@@H]2C)cc1 | 0.268 (inactive)
CN(C)CCCCNC(=O)[C@H]1C[C@H]2C(=O)N3CCC[C@H]3C(=O)N2[C@H]1c1cccc(OCCO)c1 | -0.322 (inactive)
C=CCC(OC(C)=O)[C@@H]1[C@@H](N(Cc2ccc(-c3ccccc3)cc2)C(=O)c2cccc3ccccc23)c2cc(OCCCO)ccc2N1C(=O)Cc1ccc(OC)cc1 (stereo not given in full) | -0.066 (inactive)
COc1ccc(C(=O)Nc2ccc3c(c2)[C@@]2(O[C@H](CCO)[C@@H]([Si](C)(C)c4ccc(OC)cc4)[C@@H]2C)C(=O)N3Cc2ccccc2)cc1 | 0.0691 (inactive)
CCOC(=O)C1=CCC(c2cc3ccccc3[nH]2)N(CCN2CC(C(=O)OCC)=CCC2c2cc3ccccc3[nH]2)C1 (stereo not given) | -0.852 (inactive)
CCCC[C@H]1OB(O)C[C@H]2C1=C(COc1ccccc1)C[C@H]1C(=O)C=CC(=O)[C@H]12 | -0.177 (inactive)
C=CCNC(=O)[C@H]1[C@@H]2C(=O)O[C@@H](c3ccccc3)[C@@H](c3ccccc3)N2[C@@H](c2ccc(OCCO)cc2)[C@]12C(=O)Nc1ccccc12 | 0.286 (inactive)
O=C(NCc1ccccc1)[C@@H]1c2ccccc2C(=O)N(Cc2cc(C(F)(F)F)cc(C(F)(F)F)c2)[C@H]1c1ccc(CO)cc1 | -0.0537 (inactive)
CN1C(=O)C2C(C3CC3)C=C3CN(Cc4cccc(Cl)c4)[C@@H]([C@@H](O)Cc4ccccc4)C3C2C1=O (stereo not given in full) | -1.34 (inactive)
COc1ccc([Si](C)(C)[C@@H]2[C@@H](CC(=O)N3Cc4ccccc4C[C@H]3CO)O[C@]3(C(=O)N(Cc4cccc(N5CCOC5=O)c4)c4ccccc43)[C@H]2C)cc1 | -0.34 (inactive)
C=C(COC)/C(=C/C[C@@H](OC(C)=O)c1ccccc1OCCO)c1cnc2ccccc2c1 | -0.5 (inactive)
C=CCN1C(=O)[C@@]2(O[C@@H](CCn3cc([C@H](O)c4ccccc4)nn3)[C@H]([Si](C)(C)c3ccc(OC)cc3)[C@H]2C)c2cc(N3C(=O)c4cccc5cccc3c45)ccc21 | -0.0586 (inactive)

Compound | z-score
COc1ccc(C(O)C2C=CC3C(=O)N(c4ccccc4)C(=O)C3N2Nc2ccc([N+](=O)[O-])cc2)c2ccccc12 (stereo not given) | 0.219 (inactive)
C=C(CCCC)/C(=C/C[C@H](OC(=O)c1ccncc1)c1ccc(OCCO)cc1)c1cnc2ccccc2c1 | -0.658 (inactive)
CO[C@H]1O[C@H](CO)[C@@H](OC(=O)Nc2ccc3c(c2)OCO3)[C@H](OC(=O)Nc2ccccc2-c2ccccc2)[C@H]1OC(=O)Nc1ccccc1-c1ccccc1 | 0.0165 (inactive)
CC1CC/C=C\[C@H]2OC34C=CCN(c5ccc(Cl)cc5)C(=O)[C@H]3N(CCCCCCO)C(=O)[C@]4(C)C2C(=O)O1 (stereo not given in full) | -0.517 (inactive)
O=C1NC(=O)C2C1C=CC(C(O)c1ccc([N+](=O)[O-])cc1)N2Nc1ccccn1 (stereo not given) | -0.284 (inactive)
O=C(N1CCOCC1)[C@@]1(Cc2ccccc2)COC(c2ccc(OCCCO)cc2)=N1 | -0.42 (inactive)
C=CCC(OC(C)=O)[C@@H]1[C@@H](N(Cc2cccc3ccccc23)C(=O)Cc2ccc(OC)cc2)c2cc(OCCCO)ccc2N1C(=O)Cc1ccc2ccccc2c1 (stereo not given in full) | 0.42 (inactive)
COC(=O)C(CC#Cc1ccc2c(c1)[C@]1(C(=O)N2)[C@H](c2ccc(OCCO)cc2)N2[C@H](c3ccccc3)[C@H](c3ccccc3)OC(=O)[C@H]2[C@@H]1C(=O)N1CCCCCCC1)C(=O)OC | -0.224 (inactive)
COCCCN1C(=O)[C@@]2(c3ccc([N+](=O)[O-])cc3)CC(=O)N(CC34CC5CC(CC(C5)C3)C4)[C@@H]2c2ccc(CO)cc21 | -0.313 (inactive)
CO[C@H]1O[C@H](CO)[C@@H](OC(=O)Nc2ccccc2-c2ccccc2)[C@H](OC(=O)Nc2ccccc2)[C@H]1OC(=O)Nc1ccccc1 | -0.392 (inactive)
COCCOC(=O)N1C(=O)[C@@]2(c3cc(C#CCC(C(=O)OC)C(=O)OC)ccc31)[C@H](C(=O)Nc1nc3ccccc3s1)[C@H]1C(=O)O[C@H](c3ccccc3)[C@H](c3ccccc3)N1[C@@H]2c1ccc(OCCO)cc1 | -0.0393 (inactive)
O=C(NC1CC1)[C@@H]1c2ccccc2C(=O)N(Cc2cc(C(F)(F)F)cc(C(F)(F)F)c2)[C@H]1c1ccc(CO)cc1 | -0.129 (inactive)
CC(C)C[C@@H]1NC(=O)[C@@H]2C[C@H](C(=O)NCCCCCCNC(=O)CS)[C@H](c3cccc(OCCO)c3)N2C1=O | -0.517 (inactive)
O=C1N(Cc2ccccc2)c2ccccc2C[C@@]12COC(c1ccc(OCCCO)cc1)=N2 | 0.0438 (inactive)
CC(C)C(=C=CC[C@H](O)c1ccccc1OCCO)C[C@H](O)c1cc(Cl)cc(Cl)c1O | 0.425 (inactive)
CCCC#C[Si](O[C@H](CC)c1cn(Cc2ccccc2)nn1)(C(C)C)C(C)C | -0.074 (inactive)
OCCCC1=CC(c2ccc(CN3CCCC3)cc2)N(Cc2cccc(OC(F)(F)F)c2)CC1 (stereo not given) | 0.86 (inactive)
